# Screens deposited in PubChem by several laboratories.
# A selection: hits, their analogues and other compounds. The true share with any hit is near 2.8%.
# PolyA inhibitor: inhibitors of polyadenylation in S. cerevisiae; S. cerevisiae SKY197-pL101 polyadenylation reporter, beta-gal luminescence; efflux-impaired pdr1/pdr3 knockout yeast; score 100 = 6 SD above DMSO; activity score, % at 12 µM; 0.02% of 300,000 active; AID 1875;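 active = lowest replicate activity score at least 50, where 100 means six control SD above control mean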;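 note: yeast exposed to compound for 9 h at 30 °C; higher score means more reporter readthrough which indicates perturbed polyadenylation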
# pCIP destab: p/CIP protein destabilization; AID 1984; 0.01% of 290,000 active; F442A p/CIP-EGFP cells, EGFP fluorescence, 16 h; decrease of EGFP signal, % at 10 µM;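 active = EGFP signal decrease of at least 30% at 10 µM or well 3 SD below plate mean, unless failing retest; inactive = the rest, including hits failing retest or dose response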
# AHR act: activates the human aryl hydrocarbon receptor. P35869. AHR-responsive luciferase reporter cells, luminescence. activation, % at 5 µM. 2.5% of 320,000 active. AID 2796; in the data active = activation above about 47%;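 note: 0% = vehicle wells and 100% = reference agonist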
# HIF act: HIF pathway transcriptional activation | U2OS HRE-luciferase reporter, luminescence; normalized: DMSO 0%, desferrioxamine 100% | activation, % at 7.5 µM (by protocol) | 0.32% of 300,000 active;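 active = mean activation of at least 10% of the iron chelator positive control signal, with at least half of replicates also reaching 10%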
# Platelet DG rel: platelet dense granule release activity. inhibition, %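 (compounds screened at 7.5 µM in platelet-rich plasma)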. 0.22% of 300,000 active. AID 1663. human platelet-rich plasma, SFLLRN dense granule ATP release, luminescence;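 active = mean replicate score, as percent of positive control, at or above 50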
# AHR act confirm: human AHR activation, confirmation | shares compounds with AHR act | human cells, AHR-responsive luciferase reporter, luminescence | activation, % at 9 µM | 87% of 2,300 active; in the data active = activation above about 49%;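 note: HepG2 hepatoma cells carrying a DRE-driven firefly luciferase reporter; 0% = vehicle wells and 100% = reference agonist wells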
# PXR counter: counter-screen for AHR activators: human PXR activators | activation, % at 11.6 µM | 88% of 2,300 active | shares compounds with AHR act | AID 434939 | cell-based PXR reporter, luciferase luminescence; in the data active = activation above about 11%;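 note: human hepatoma DPX-2 cells expressing full-length human PXR; 0% = DMSO and 100% = reference agonist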
# Target sequence (O75469 whole entry, looked up): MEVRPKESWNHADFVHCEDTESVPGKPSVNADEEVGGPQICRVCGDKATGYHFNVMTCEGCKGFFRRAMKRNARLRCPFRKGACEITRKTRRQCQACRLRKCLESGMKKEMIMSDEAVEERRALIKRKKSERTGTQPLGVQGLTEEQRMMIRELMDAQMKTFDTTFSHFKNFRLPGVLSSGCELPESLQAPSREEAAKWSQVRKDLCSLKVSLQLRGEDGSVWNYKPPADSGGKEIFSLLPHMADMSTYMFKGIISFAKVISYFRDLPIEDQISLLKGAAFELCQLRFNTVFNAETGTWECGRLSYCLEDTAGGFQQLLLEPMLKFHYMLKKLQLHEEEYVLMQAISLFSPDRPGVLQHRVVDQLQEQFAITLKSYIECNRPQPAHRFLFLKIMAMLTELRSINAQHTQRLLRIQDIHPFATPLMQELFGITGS
# An asterisk follows results filed as active; · = no result shown.
SMILES,PolyA inhibitor,pCIP destab,AHR act,HIF act,Platelet DG rel,AHR act confirm,PXR counter
CCCCC(=O)N/C(N)=N/c1nc2ccccc2o1,-8.8,-2.7,1.6,2.9,6.3,·,·
NC(=O)Cc1nc(-c2ccc(Br)cc2)cs1,6.5,-17.7,2.6,0.6,5.4,·,·
COc1cc(C2NC(=O)NC3=C2C(=O)OC3)cc(OC)c1OC (stereo unspecified),3.0,0.7,1.5,0.0,0.8,·,·
Cc1[nH]c2ccccc2c1SCc1ccccc1,0.2,-9.5,128.4*,0.0,0.0,102.7*,37.9*
Cc1[nH]c2ccccc2c1C(=O)CCl,-9.0,-17.1,·,1.5,-1.7,·,·
Cc1sc(NC(=O)C2CSC3(C)CCC(=O)N23)nc1-c1ccc(F)cc1 (stereo unspecified),27.4,-96.0,150.9*,0.0,16.0,100.7*,151.2*
CCN(CC)S(=O)(=O)c1cccc(C(=O)OCC(=O)Nc2ccc3c(c2)c2ccccc2n3CC)c1,13.6,-6.6,83.1*,0.3,-11.5,80.3*,32.8*
Cn1ccsc1=NC(=O)c1ccc(OC(F)(F)F)cc1,1.4,3.5,98.0*,4.8,11.3,109.1*,23.8*
COc1ccc(N2CCN(c3cc(C)c4ccc(O)cc4n3)CC2)cc1,-11.5,-14.0,131.7*,-0.2,-11.9,71.2*,·
COc1cc(-c2ccc3sc(-c4ccsc4)c(C#CCO)c3c2)cc(OC)c1OC,·,·,80.0*,·,·,60.5*,12.6*
Cc1ccc(N2CC(C(=O)Nc3nnc(SCC(N)=O)s3)CC2=O)cc1 (stereo unspecified),15.9,-39.7,-0.8,-0.2,-9.2,·,·
Cc1ccc(CN2CC[C@H]3C=CCc4cccc(c43)C2)cc1,·,·,2.3,·,·,·,·
N#Cc1c2ccc([N+](=O)[O-])cc2[n+]([O-])n1-c1ccccc1,·,·,200.0*,·,·,252.6*,19.3*
Cc1ccc(S(=O)(=O)N2CCCCC2)cc1NC(=O)CSc1nc(N)cc(=O)[nH]1,·,·,-1.6,·,·,·,·
CCc1cccc(NC(=O)Cc2cn(C)c3ccccc23)c1,4.2,-1.2,104.5*,0.1,-2.1,23.6,82.7*
CSc1nsc(N/N=C/c2ccc3c(c2)OCO3)c1C#N,-8.9,-4.7,116.6*,4.5,12.5,80.8*,27.2*
COc1ccccc1OCCC(=O)OCC(=O)NCc1ccc(F)cc1,·,·,-0.3,·,·,·,·
CC(C)c1ccc(NC(=S)Nc2cccc3ccccc23)cc1,8.2,-8.1,90.1*,-0.6,12.2,89.7*,80.9*
COc1cccc(C2CC(c3cccs3)=NN2C(=O)CSC2=NN3CCCC(=O)N=C3S2)c1OC (stereo unspecified),-1.1,3.7,3.8,-0.2,4.2,·,·
Cc1cccc(C)c1NC(=O)CN1CCN(CC(=O)NCC2(N3CCCCC3)CCCCC2)CC1,·,·,1.0,·,·,·,·
O=C(O)C1CCCCN1C(=O)c1ccc(S(=O)(=O)N2CCCCCC2)cc1 (stereo unspecified),·,·,-0.6,·,·,·,·
Cc1ccc(-c2csc(NC(=O)c3c(C)noc3C)n2)cc1C,·,·,-0.3,·,·,·,·
C=CCOn1c(=O)c(-c2ccc(Cl)cc2)[n+]([O-])c2ccccc21,-3.4,-7.8,·,1.1,2.5,·,·
CC(C)c1ccc(Nc2nc(NCc3ccco3)nc(N3CCOCC3)n2)cc1,-5.9,-5.0,84.6*,-0.2,-5.2,86.1*,32.2*
CCC(CC)c1nnc(NC(=O)CN2C(=O)NC3(CCCC3)C2=O)s1,-17.1,-8.9,-2.1,0.0,-10.6,·,·
SMILES,PolyA inhibitor,pCIP destab,AHR act,HIF act,Platelet DG rel,AHR act confirm,PXR counter
Cc1cc(N/N=C/c2cccc(Br)c2)nc2ccccc12,-1.7,17.3,99.7*,3.1,2.5,97.2*,33.8*
Oc1c(N=NC(=S)Nc2ccccc2F)c2ccccc2n1Cc1ccccc1Cl,·,-4.2,14.0,-0.8,4.4,·,·
CCc1ccc(N=Nc2ccc(O)c3[nH]cnc23)cc1,·,·,100.9*,·,·,92.9*,10.6*
COc1ccccc1CC(=O)Nc1cccc2ccccc12,16.8,-5.4,-0.6,0.4,-4.7,·,·
CCn1c(C)cc(/C=C2/NC(=O)N(Cc3ccccc3F)C2=O)c1C,3.6,5.3,83.6*,0.0,-1.4,58.9*,162.3*
Cc1cccc(NC(=O)CN2C(=O)COc3ccc(Cl)cc32)c1,-10.2,-6.9,2.1,-0.5,6.4,·,·
COc1ccccc1NC(=O)N1CCC(c2nc3cc(C)c(C)cc3[nH]2)CC1,27.3,-6.6,133.2*,1.1,-1.4,33.5,56.2*
CC(=O)Nc1ccc(NC(=O)CSc2ncc(C(=O)Nc3ccc(F)cc3)c(=O)n2C)cc1,-3.8,·,98.0*,-0.7,5.6,126.6*,20.9*
Cc1cc(C(F)(F)F)n2nc(-c3cnn(C)c3C(F)(F)F)c(Br)c2n1,-9.2,-8.2,-0.8,-0.8,2.2,·,·
CC(=O)c1cc(C)ccc1OC(=O)c1ccco1,13.1,-5.4,2.5,-0.6,5.2,·,·
COc1ccc(/C=C2\SC(=S)N(CCCC(=O)NNC(=O)c3ccccc3O)C2=O)cc1,5.5,3.6,-2.3,-3.7,-4.6,·,·
CCNC(=O)O/N=C(\C)c1sc(-c2ccc(Cl)cc2)nc1C,-8.5,-9.5,134.9*,4.3,21.5,134.6*,16.9*
COc1ccc(O)c(/C=N/NC(=O)CCC(=O)Nc2cccc(C)c2)c1,-4.1,-2.6,10.1,1.4,2.5,·,·
CN(C(=S)NC(=O)c1ccc(F)cc1)C1CCCCC1,14.7,-6.1,0.7,-0.1,-4.6,·,·
COc1cccc(-n2c(N)c(-c3nc4ccccc4[nH]3)sc2=S)c1,-4.8,7.5,88.9*,0.8,7.2,129.7*,97.1*
Cn1cncc1C#Cc1c(-c2ccc(S(C)(=O)=O)cc2)sc2ccccc12,·,·,23.1,·,·,·,·
CCOc1ccccc1Oc1cn[nH]c1-c1ccc(OCC(=O)NN)cc1O,1.2,1.4,106.8*,-19.7,-7.5,67.8*,14.9*
Cn1ncc(Cl)c1C(=O)Nc1sc2c(c1C(N)=O)CCC2,-24.6,1.6,121.1*,-0.2,-3.7,96.4*,136.6*
O=C(N/N=C/c1c[nH]c2ccccc12)C1COc2ccccc2O1 (stereo unspecified),-12.6,5.9,92.3*,3.6,-1.7,72.0*,·
CCOc1ccccc1Nc1nnc(SCC(=O)Nc2cccc(S(=O)(=O)NC3=NCCCCC3)c2)s1,-2.3,-8.9,87.3*,0.0,-4.7,75.5*,127.2*
O=C(NN=C1CCCCCC1)c1c[nH]c2ccccc12,4.7,-1.9,90.8*,1.6,-5.4,7.5,5.9
